Data from PubChem BioAssay AID504329 (Southern Research Specialized Biocontainment Screening …, 2011).
Out of some 340,000 compounds screened, about 1,000 (0.29%) were called active. Not all results are given here. Entries with a potency or affinity are not part of this list. Values without a mark were called inactive. No stated cut-off is given here; in the data, inconclusive means inhibition above about 27% without an active follow-up result; inactive means below that.

Assay: NS1A inhibition, H1N1 influenza, cell based functional assay (AID 504329)
Conditions: percent inhibition, at 12.5 µM, active compounds read high

Q: Which inhibition does the source give for `Cc1ccc(S(=O)(=O)N2CCCCC2)cc1C(=O)N1CCCCCC1` here?
A: -15.6%

Q: Which inhibition does the source give for `CCOC(=O)C1CCN(C2CCN(C(=O)c3oc4c(F)cccc4c3C)CC2)CC1` here?
A: -2%

Q: Which inhibition does the source give for `Cc1ccc(S(=O)(=O)N(CCC(=O)NCc2ccccc2F)c2ccccc2)cc1` here?
A: -14.3%

Q: With `CC(=O)c1ccc(NC(=O)Nc2ccc(Br)cc2C)cc1` as the compound, how does the inhibition read?
A: 1.12%

Q: For `C=C(C)COc1ccc(-c2[nH]ncc2Oc2ccccc2OC)c(O)c1`, which inhibition is on record?
A: -3.04%

Q: Which inhibition does the source give for `O=[N+]([O-])c1ccccc1/C=C/C=N/N1CCCCC1` here?
A: 4.44%

Q: Which inhibition does the source give for `O=[N+]([O-])c1ccccc1/C=N\N1CCN(c2ccccc2)CC1` here?
A: 17%

Q: With `CC1CC(C)CN(C(=O)c2cccc3c2-c2ccccc2C3=O)C1` (configuration not stated) as the compound, how does the inhibition read?
A: -15%

Q: For `O=C1c2ccccc2-c2c1cccc2C(=O)N1CCCCCC1`, which inhibition is on record?
A: -0.29%

Q: Which inhibition does the source give for `O=C(O)c1ccc2c(c1Nc1ccccc1)C(=O)c1ccccc1C2=O` here?
A: 16.9%

Q: With `CCNc1c(C(=O)O)ccc2c1C(=O)c1ccccc1C2=O` as the compound, how does the inhibition read?
A: 10.3%

Q: For `O=C1c2ccccc2-c2c1cccc2C(=O)N1CCCCC1`, which inhibition is on record?
A: -10.6%

Q: For `CC1CCCN(C(=O)CN2C(=O)c3ccccc3C2=O)C1` (configuration not stated), which inhibition is on record?
A: -0.8%

Q: Which inhibition does the source give for `CCN(CCN(C)C)C(=O)c1ccc2c(c1NCCO)C(=O)c1ccccc1C2=O` here?
A: 12.9%

Q: For `O=C1c2ccccc2C(=O)c2c1ccc(C(=O)N1CCCCC1)c2NCCO`, which inhibition is on record?
A: 21.2%

Q: With `CCOC(=O)c1sc(C)c2c(=O)n(CCCN3CCOCC3)cnc12` as the compound, how does the inhibition read?
A: -0.01%

Q: With `Cc1cc(C(=O)NCc2cccnc2)n(-c2ccccc2)n1` as the compound, how does the inhibition read?
A: 24.2%

Q: Which inhibition does the source give for `CC(C)(C)OC(=O)N[C@H](C(=O)OC(C)(C)C)c1ccc(C(F)(F)F)cc1` here?
A: 8.11%

Q: With `COC(=O)CNC(=O)Cn1c(=O)n(Cc2ccc(F)cc2)c(=O)c2sccc21` as the compound, how does the inhibition read?
A: 0.76%

Q: With `COc1ccc(CCC(=O)NCCS(=O)(=O)N2CCN(c3ccc(OC)cc3)CC2)cc1` as the compound, how does the inhibition read?
A: 1.44%

Q: Which inhibition does the source give for `COC(=O)c1sc2ncccc2c1OCc1cccc(Cl)c1` here?
A: 1.6%

Q: Which inhibition does the source give for `Cc1cc(C)cc(OCC(=O)Nc2nonc2NC(=O)COc2cc(C)cc(C)c2)c1` here?
A: -4.28%

Q: For `Nn1c(SC/C=C/c2ccccc2)nnc1-c1cccnc1`, which inhibition is on record?
A: -6.35%

Q: For `Nn1c(SC/C=C/c2ccccc2)nnc1-c1ccncc1`, which inhibition is on record?
A: -1.07%

Q: Which inhibition does the source give for `CN(c1ncc(C(F)(F)F)cc1Cl)N1C(=O)c2cccc(N)c2C1=O` here?
A: -4.28%

Q: Which inhibition does the source give for `COc1ccccc1N1CCN(C(=O)c2sc3ncn(CC(=O)N4CCC(C)CC4)c(=O)c3c2C)CC1` here?
A: 6.39%

Q: Which inhibition does the source give for `CN(Cc1nc(CC2CC2)no1)CC12CC3CC(CC(C3)C1)C2` here?
A: -6.9%

Q: Which inhibition does the source give for `O=C(c1ccc(O)cc1)c1ccc(C(=O)c2ccc(O)cc2)cc1` here?
A: -19.1%

Q: For `O=C(c1ccc(O)cc1)c1ccc(Cl)cc1`, which inhibition is on record?
A: -10.1%

Q: Which inhibition does the source give for `CCOCCCNC(=O)C1c2ccccc2C(=O)N2CCc3ccccc3C12` (configuration not stated) here?
A: 24.7%

Q: With `Cc1ccc(Nc2cccccc2=O)cc1` as the compound, how does the inhibition read?
A: -5.45%

Q: With `COc1ccc(Nc2cccccc2=O)cc1` as the compound, how does the inhibition read?
A: -2.41%

Q: With `COc1ccccc1Nc1ccc(N)cc1` as the compound, how does the inhibition read?
A: 10.9%

Q: Which inhibition does the source give for `Nc1ccccc1Nc1ccccc1` here?
A: 18.3%

Q: For `CC(=O)Nc1ccc(Nc2ccccc2)cc1`, which inhibition is on record?
A: -4.36%

Q: For `CC(C)Nc1ccccc1`, which inhibition is on record?
A: -4.73%

Q: Which inhibition does the source give for `COc1ccc(Nc2cccc3ccccc23)cc1` here?
A: -1.24%

Q: For `Cc1ccc(Nc2ccccc2)cc1`, which inhibition is on record?
A: 9.38%

Q: Which inhibition does the source give for `CC(CN1CCN(C)CC1)OC(=O)c1cccc(F)c1` (configuration not stated) here?
A: -2.72%

Q: With `COc1cc(OC)c(CN2CCC(Cc3ccccc3)CC2)cc1Br` as the compound, how does the inhibition read?
A: -20.9%

Q: With `COc1ccc(NC(=O)CSc2nc3[nH]ncc3c(=O)[nH]2)cc1OC` as the compound, how does the inhibition read?
A: -0.08%

Q: With `COc1cccc(CNc2nc3nc(C)c(Cl)c(C)n3n2)c1` as the compound, how does the inhibition read?
A: 0.89%

Q: For `CCc1nnc(NC(=O)COC(=O)c2cc(OC)cc(OC)c2)s1`, which inhibition is on record?
A: 1.22%

Q: For `CCc1ccc(NC(=O)C2CCN(c3ncnc4c3nc3n4CCCCC3)CC2)cc1`, which inhibition is on record?
A: -5.69%

Q: Which inhibition does the source give for `CCOc1ccc2oc(C(=O)N(Cc3nnc(-c4ccccc4Cl)o3)C3CC3)c(C)c2c1` here?
A: -5.39%

Q: For `CC(C)c1ccc(CNC(=O)CSCC(=O)Nc2ccc3ccccc3c2)cc1`, which inhibition is on record?
A: 1.48%

Q: Which inhibition does the source give for `CCc1nn(CC(=O)NC2CCN(Cc3ccccc3)CC2)c(=O)c2cc3cc(F)ccc3n12` here?
A: 0.23%

Q: Which inhibition does the source give for `Cc1cc(C)c(NC(=O)CS(=O)CC(=O)Nc2ccc(-n3cnnn3)c(C)c2)c(C)c1` (configuration not stated) here?
A: -3.45%

Q: Which inhibition does the source give for `C/C(=C/c1ccccc1)C(=O)N1CCN(c2ccc(F)cc2)CC1` here?
A: -28.5%

Q: For `c1ccc(Nc2ccc(Nc3ccccc3)cc2)cc1`, which inhibition is on record?
A: 26.8%

Q: Which inhibition does the source give for `c1ccc(Nc2ccccc2)cc1` here?
A: -1.53%

Q: With `CC(C)c1nc(SCC(=O)N2CCCCCC2)c2c(=O)n(C)c(=O)n(C)c2n1` as the compound, how does the inhibition read?
A: -2.22%

Q: With `COc1ccc(C(CCNCc2ccc(OC(C)C)cc2)c2ccccc2OC)cc1` (configuration not stated) as the compound, how does the inhibition read?
A: 3.25%

Q: With `COc1ccc(CNCCC(c2ccc(OC)cc2)c2ccccc2OC)cc1` (configuration not stated) as the compound, how does the inhibition read?
A: -0.73%

Q: For `COc1ccc(CNCCC(c2ccc(OC(C)C)cc2)C(C)C)cc1OC` (configuration not stated), which inhibition is on record?
A: 5.92%

Q: With `COc1ccccc1C(CCNCc1ccccc1)c1ccc(OC(C)C)cc1` (configuration not stated) as the compound, how does the inhibition read?
A: 11.1%

Q: Which inhibition does the source give for `COc1ccc(CNCCC(c2ccc(OC(C)C)cc2)c2ccccc2OC)cc1` (configuration not stated) here?
A: 13.4%

Q: For `COc1ccc(C(CCNCc2ccc(N(C)C)cc2)c2ccccc2)cc1` (configuration not stated), which inhibition is on record?
A: 25.2%

Q: With `O=C(CCc1c[nH]c2ccccc12)NCc1cccc(Cl)c1` as the compound, how does the inhibition read?
A: 15.9%

Q: Which inhibition does the source give for `Cc1cc(=O)oc2cc(OCC(=O)Nc3c(C)n(C)n(-c4ccccc4)c3=O)c(Cl)cc12` here?
A: -7.09%

Q: Which inhibition does the source give for `Cc1cc(=O)oc2cc(OCC(=O)N(C)C3CCS(=O)(=O)C3)c(Cl)cc12` (configuration not stated) here?
A: -3.85%

Q: With `CN(C)/C=C1/C(=O)NC(=O)N(CCNc2ncc(C(F)(F)F)cc2Cl)C1=O` as the compound, how does the inhibition read?
A: -1.37%
